Bioassay records (PubChem)
A3G deaminase: APOBEC3G (human) deaminase inhibition; Q9HC16; recombinant A3G, ssDNA deamination FAM/TAMRA fluorescence; inhibition, % at 20 µM; actives 0.28% (n = 330,000); AID 493012;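 active = inhibition of at least 40% at 20 µM, with no more than 30% in the related APOBEC3A deaminase screen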;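 note: plate controls were DMSO wells with A3G for no effect and wells lacking A3G enzyme for full effect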
Target sequence (Q9HC16 whole entry, looked up): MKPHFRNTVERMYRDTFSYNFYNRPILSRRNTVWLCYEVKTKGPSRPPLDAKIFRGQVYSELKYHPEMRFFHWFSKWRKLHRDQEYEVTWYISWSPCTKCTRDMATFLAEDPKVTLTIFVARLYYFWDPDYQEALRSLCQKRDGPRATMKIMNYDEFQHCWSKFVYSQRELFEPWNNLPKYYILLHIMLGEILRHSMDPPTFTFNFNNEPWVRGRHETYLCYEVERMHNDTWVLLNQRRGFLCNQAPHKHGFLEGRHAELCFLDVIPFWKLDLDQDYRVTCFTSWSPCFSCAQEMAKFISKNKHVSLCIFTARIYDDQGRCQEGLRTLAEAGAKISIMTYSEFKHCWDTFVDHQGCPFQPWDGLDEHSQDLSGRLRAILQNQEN
APOBEC3A inh: human APOBEC3A DNA deaminase inhibition | P31941 | recombinant A3A, FAM/TAMRA ssDNA deamination fluorescence | inhibition, % at 20 µM | actives 0.41% (n = 330,000);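 active = at least 40% inhibition at 20 µM here, with at most 30% in a related deaminase screen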;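 note: plate controls were A3A with DMSO for no effect and wells lacking A3A enzyme for full effect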
Target sequence (P31941 whole entry, looked up): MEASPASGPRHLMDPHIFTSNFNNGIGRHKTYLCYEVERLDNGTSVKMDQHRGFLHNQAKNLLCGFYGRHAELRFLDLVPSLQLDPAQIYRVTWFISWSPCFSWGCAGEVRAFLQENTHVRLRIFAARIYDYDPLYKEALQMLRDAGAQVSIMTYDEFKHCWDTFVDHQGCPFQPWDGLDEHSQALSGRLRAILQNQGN
PABP polyA inh: PABP-poly(A) binding inhibition; P11940; PABP-poly(A) RNA binding, fluorescence polarization; calls only at 35 µM; actives 1% (n = 290,000); AID 2014;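 note: calls also rest on retests at 20 µM and on dose response follow-up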
eIF4H FP inh: inhibitors of RNA binding by human eIF4H; actives 0.94% (n = 290,000); Q15056; eIF4H fluorescence polarization binding assay; inhibition, % at 35 µM;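 note: calls also rest on retests at 20 µM and on dose response follow-up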
PHOSPHO1 block: inhibitors of human PHOSPHO1 phosphatase; recombinant PHOSPHO1, absorbance phosphatase assay; inhibition, % at 13.3 µM; AID 1565; actives 1.1% (n = 290,000); in the data active = inhibition above about 60%
MLLE-PAM2 inh: blocks PAM2 peptide binding to the PABP1 MLLE domain | P11940 | AID 588489 | actives 0.36% (n = 360,000) | GST-MLLE / FITC-PAM2 fluorescence polarization | inhibition, % at 20 µM; in the data active = inhibition above about 35%, passing the limit was not always enough;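 note: plate controls were DMSO wells with GST-MLLE for no effect and wells lacking GST-MLLE protein for full effect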
Numbers without * were called inactive; i = inactive; ? = inconclusive; . = not tested or not shown; + = active, no number; ! = not confirmed by another sample. Sampled rows, rich in hits. Any-hit rate of the full collection: about 2.6%. Unless noted, the rule behind the calls is not given here.

SMILES | A3G deaminase | APOBEC3A inh | PABP polyA inh | eIF4H FP inh | PHOSPHO1 block | MLLE-PAM2 inh
CCNC(=O)C(=O)NCc1ccncc1 | -2 | 12 | i | -9 | 19 | 5
O=C(Nc1ccc(F)cc1F)NC1CC1 | 0 | 1 | i | -2 | -40 | 6
COc1ccc(NC(=O)COC(=O)c2c3c(nc4ccccc24)CCCC3)cc1 | -3 | -4 | i | 2 | -8 | 6
CC(=O)C1=C(C)Nc2cc(C(F)(F)F)ccc2S1 | -9 | -5 | i | -5 | 96* | -2
CC(C(=O)c1ccc(Br)cc1)[n+]1cccc2ccccc21 (stereo unspecified) | -12 | -8 | + | 90 | 24 | -28
COC(=O)C1C(O)=C(C(C)=Nc2cccc3ccccc23)C(=O)CC1(C)C (stereo unspecified) | -2 | -6 | + | ? | -1 | 3
Cc1cc(=O)n(Cc2ccccc2)c(O)c1C#N | 4 | -8 | i | 41 | 8 | -42
Cc1nc2ccc(NS(=O)(=O)c3ccc(F)c(C)c3)cc2[nH]1 | -3 | 1 | i | -2 | 13 | 6
O=C(COc1ccccc1-c1ccccc1)NNC(=O)NC1CCCCC1 | -4 | -1 | i | -13 | 32 | 11
Cc1cc(NC(=O)c2ccc(C)c(C)c2)no1 | -2 | -2 | i | -4 | 13 | -6
Cc1ccc(NC(=O)C/C(N)=N/O)cc1C | 5 | 12 | i | -8 | 69* | -68
CC(OC(=O)c1ccc(NC(=O)CC#N)cc1)C(=O)Nc1ccc(Oc2ccccc2)cc1 (stereo unspecified) | -6 | 4 | i | 54* | 12 | -27
NC(=O)c1ccc(N2CCCCC2)c(N2C(=O)C3C4C=CC(C4)C3C2=O)c1 (stereo unspecified) | -5 | -10 | i | 5 | -14 | -13
CCOc1ccccc1NC(=S)NCc1ccco1 | -8 | -4 | i | -5 | 82* | -1
COc1cccc(Nc2nnc(SCC(=O)Nc3sccc3C(N)=O)s2)c1 | -7 | -1 | i | 18 | 62* | -81
Cc1cccc(/C=N/n2c(-c3ccccn3)n[nH]c2=S)c1 | 57* | -1 | i | 5 | -4 | .
Cc1ccc(S(=O)(=O)c2c(N)n(/N=C/c3ccco3)c3nc4ccccc4nc23)cc1 | -5 | -1 | + | 69* | 1 | -17
COc1cc(/C=N/n2c(-c3cc(C)[nH]n3)n[nH]c2=S)ccc1O | 35 | -6 | i | -5 | -65 | 11
COc1ccc(S(=O)(=O)N2CCC(C(=O)Nc3ccc4c(c3)OCCO4)CC2)cc1OC | -7 | 0 | i | -1 | 5 | 0
Cc1ccc(CN2C(=O)N/C(=C/c3ccc(-c4ccc(C(=O)O)cc4)o3)C2=O)cc1 | 2 | 22 | + | 69* | -2 | -15
COc1cccc(OC)c1C(=O)Nc1ccc(NC(=O)c2ccco2)cc1 | -6 | 3 | i | -6 | -10 | 9
Cc1ccc(CCNC(=O)Cn2ncc3c([nH]c4ccccc43)c2=O)cc1 | 4 | 1 | i | -8 | 12 | -6
C/C=C/c1ccc(OCCCCNCc2ccco2)c(OC)c1 | -5 | -4 | + | 8.0* | 8 | 1
O=C(CSc1nnc([C@@H]2CCCN2)o1)c1ccc(Cl)cc1 | 3 | 1 | i | -3 | 74* | -2
CCNC(=S)N/N=C/c1cn(Cc2ccc(F)cc2)c2ccccc12 | -13 | -4 | + | 82* | -9 | 8
SMILES | A3G deaminase | APOBEC3A inh | PABP polyA inh | eIF4H FP inh | PHOSPHO1 block | MLLE-PAM2 inh
CS(=O)(=O)c1ccc(C(=O)N2CCc3ccccc3C2)cc1 | -14 | -3 | i | + | 10 | 0
Cc1cc(C(=O)CSc2n[nH]c(N)n2)c(C)n1-c1ccc(F)cc1 | -9 | 0 | + | 76* | -3 | -8
CCc1ccc(-n2c(Cn3nc(C(F)(F)F)cc3C)n[nH]c2=S)cc1 | 5 | 3 | i | -11 | 89* | -9
CN(C(=O)COC(=O)c1ccc2c(c1)OCO2)C1CCCCC1 | -4 | -2 | . | . | . | 1
Fc1ccc(C2Nc3cccc4cccc(c34)N2)cc1 | 4 | -4 | + | 53* | 16 | 5
CC(NC(=O)C(C)N1C(=O)C2C3CC(C(Br)C3Br)C2C1=O)c1ccccc1 (stereo unspecified) | -5 | -3 | i | 0 | -5 | 9
CCc1ccc(CN(C)C(=O)C2CCC(=O)N(CCc3ccc(OC)cc3)C2)nc1 (stereo unspecified) | -9 | -4 | i | 3 | 17 | 11
O=[N+]([O-])c1ccc(/C=C/C2=NN(c3ccccc3)C(c3ccco3)C2)o1 (stereo unspecified) | . | . | i | 42 | -39 | -91
CCOC(=O)/C(C#N)=C/c1ccc(N2CCN(C)CC2)cc1 | 1 | 4 | i | + | 4 | -26
Cc1cc(C)nc(N2CCN(C(=O)c3ccc(S(=O)(=O)N4CCCCCC4)cc3)CC2)n1 | -12 | 0 | i | -4 | 36 | -8
COc1ccccc1OCc1nnc(SCC(=O)Nc2nnc(C3CC3)s2)n1C | -2 | 5 | i | -2 | 52 | -19
CCOC(=O)c1oc2ccccc2c1NC(=O)c1ccc(Cl)s1 | -7 | -3 | i | 4 | 2 | -7
CCC(c1nnc(SCC(=O)NCCc2ccc(Cl)cc2Cl)o1)N(C)C (stereo unspecified) | -5 | -2 | i | 0 | 67* | 21
Cc1cccc(NC(=S)NNC(=O)c2ccccc2OC(F)F)c1 | 7 | 2 | i | 8 | 72* | 24
Cc1ccc(S(=O)(=O)N2CCCCC2C(=O)NCc2ccco2)cc1 (stereo unspecified) | -4 | -2 | i | 6 | 22 | 10
Cc1nnc(NC(=O)c2ccccc2F)s1 | -1 | 2 | i | -10 | -3 | 1
COc1ccc(C(=O)NC(=S)Nc2nc(C)c(C(=O)N(C)C)s2)cc1 | -2 | 2 | i | 6 | 22 | 45*
CC(NCC(=O)Nc1ccccc1C(=O)NC1CC1)c1ccco1 (stereo unspecified) | 1 | -1 | . | . | . | 10
O=C(Nc1nc(-c2ccncc2)cs1)c1ccco1 | 18 | 9 | i | 84* | 39 | -17
O=C(CN1C(=O)/C(=C/c2ccccc2Cl)SC1=S)NC1CCS(=O)(=O)C1 (stereo unspecified) | -2 | -1 | i | -3 | 40 | 39*
O=C(OCCN1CCCCC1)c1c[nH]c2ccccc12 | -5 | 0 | . | . | . | 11
Fc1ccc(SCCc2ccncc2)cc1 | -6 | 0 | i | -3 | 33 | 43*!
O=C(NNC(=O)c1ccccc1F)c1ccc2nc[nH]c2c1 | -2 | 1 | i | 23 | 56 | -11
O=C(CCCN1C(=O)/C(=C\c2ccco2)SC1=S)Nc1ccc2ccccc2c1 | -3 | 10 | + | 78* | -1 | -11
COc1ccccc1NS(=O)(=O)c1cc(NC(=O)c2sccc2C)ccc1N1CCOCC1 | -4 | -3 | i | 0 | -17 | -9
